Screening data as filed in PubChem BioAssay.
Sfp inh: qHTS Assay for Inhibitors of Bacillus subtilis Sfp phosphopantetheinyl transferase (PPTase). Potency, µM, without a hit: largest response in the series, negative = inhibition, hits mostly inhibitors. Biochemical Sfp PPTase activity, qHTS. 4'-phosphopantetheinyl transferase ffp (Bacillus subtilis), Q9F4F7. 310,000 tested, 3.5% active;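 also: the enzyme is Sfp with the accession as filed and its product quenches rhodamine fluorescence; 0% = enzyme reaction without inhibitor and -100% = no enzyme wells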
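With Hepes-Na pH 7.6 buffer containing 10 mM MgCl2, Sfp (15 nM) modified BHQ-2-YbbR (12.5 uM) using rhodamine-CoA (5 uM). Two reads 30 minutes apart at 525/598 nm yielded each well's rate.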
Glioma ERSR ind: qHTS for Inducers of the Endoplasmic Reticulum Stress Response (ERSR) in Human Glioma: qHTS | U87-MG GRP78 promoter luciferase reporter, 16 h | Potency, µM, for the others: top-dose activation, usual class: activators | 420,000 tested, 0.02% active | AID 602332, 2012; also: series mostly up to about 76 µM; % of control where 0% means no effect; nearly all actives have a fitted effect of over 35% in size
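Stably transfected U87-MG glioma cells carrying a GRP78-based luciferase sensor; 16 h compound incubation. Luminescence end-point read 10 min after Bright-Glo addition at room temperature.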
VDR inhibitor: Inhibitors of the vitamin D receptor (VDR): qHTS; VDR-SRC2-3 peptide fluorescence polarization, 2 h; AID 504847, 2011; 400,000 tested, 0.93% active; Vitamin D3 receptor (Homo sapiens), P11473; Potency, µM, inactives show max response, negative = inhibition, hits mostly inhibitors; also: % is scaled to controls: 0 for no effect and ±100 for the full control effect
Target sequence (P11473 whole entry, looked up): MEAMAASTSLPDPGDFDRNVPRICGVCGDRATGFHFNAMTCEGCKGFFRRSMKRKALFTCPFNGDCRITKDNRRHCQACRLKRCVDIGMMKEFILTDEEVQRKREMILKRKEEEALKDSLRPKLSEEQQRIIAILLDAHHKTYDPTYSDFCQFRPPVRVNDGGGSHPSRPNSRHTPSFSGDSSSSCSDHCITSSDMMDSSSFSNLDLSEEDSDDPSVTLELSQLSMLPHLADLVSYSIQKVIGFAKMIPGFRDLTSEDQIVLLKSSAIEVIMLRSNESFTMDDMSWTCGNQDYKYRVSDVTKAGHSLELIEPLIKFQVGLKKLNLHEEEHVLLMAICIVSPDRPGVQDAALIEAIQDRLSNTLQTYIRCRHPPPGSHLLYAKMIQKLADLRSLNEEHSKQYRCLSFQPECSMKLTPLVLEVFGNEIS
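Inhibition of the VDR/SRC2-3 peptide interaction is quantified by fluorescence polarization. Compounds (23 nl, pintool) incubate with the reagents for 2 hours at ambient room temperature.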
ALOX12 inh: Primary qHTS assay for inhibitors of human arachidonate 12S-lipoxygenase (ALOX12): Round 2; Polyunsaturated fatty acid lipoxygenase ALOX12 (Homo sapiens), P18054; 580,000 tested, 1.1% active; AID 1671190, 2021; Potency, µM (top dose mostly 108 µM), inactives show at the highest dose activity change, negative = inhibition, actives largely listed as inhibitors; purified 12hLO, xylenol orange hydroperoxide absorbance; also: % is scaled to controls: 0 for no effect and ±100 for the full control effect
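Purified human 12hLO (150 nM final) in 25 mM Hepes, 0.01% Triton X-100, pH 7.0 was preincubated 15 min at room temperature with compound. Then 40 uM arachidonic acid was added, 30 min. Hydroperoxide was read by Fe-XO absorbance ratio 573/405 nm.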
G9a block: qHTS Assay for Inhibitors of Histone Lysine Methyltransferase G9a; Histone-lysine N-methyltransferase EHMT2 (Homo sapiens), Q96KQ7; G9a H3K9 monomethylation, AlphaScreen, 2 h; Potency, µM (titrated, usually from 102 µM), for the others: at the highest dose activity, negative = inhibition, usual class: inhibitors; 350,000 tested, 8.8% active; AID 504332, 2011; also: % is scaled to controls: 0 for no effect and ±100 for the full control effect; nearly all actives have a fitted effect of over 75% in size
Target sequence (Q96KQ7 913-1193 limits assumed): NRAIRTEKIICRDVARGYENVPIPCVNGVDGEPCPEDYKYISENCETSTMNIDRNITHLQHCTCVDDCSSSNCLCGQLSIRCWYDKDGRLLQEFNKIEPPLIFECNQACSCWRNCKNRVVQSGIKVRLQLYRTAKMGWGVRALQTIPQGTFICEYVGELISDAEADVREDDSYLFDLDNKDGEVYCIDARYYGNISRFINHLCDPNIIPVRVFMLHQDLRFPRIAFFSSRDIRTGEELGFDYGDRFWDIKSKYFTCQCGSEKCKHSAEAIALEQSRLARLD
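Enzyme 20 nM + cpd, 15 min RT; add b-H3K9 pep 500 nM / SAM 20 uM; 2 h RT; anti-H3K9me1 Ab 0.5 ug/mL + SA donor / anti-rabbit acceptor beads 20 ug/mL each, 10 min; AlphaScreen read.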
An asterisk follows results filed as active; u = inconclusive; x = no result given; ! = not active in a repeat; [ ] = another dose, or the depositor's remark. This is one part of a sample in which hits are shown more often than they occur. Calls follow the shape of the dose curve; as a rule, active = well fitted curve in the direction sought with a large enough effect; inconclusive = small, poorly fitted or top-dose-only effect, or another doubt; inactive = no such curve, though single readings can be large; an effect the other way counts as inactive or inconclusive. Potency is read from the fitted curve at half-maximal effect.

SMILES	Sfp inh	Glioma ERSR ind	VDR inhibitor	ALOX12 inh	G9a block
Cc1ccc(S(=O)(=O)N2CCCC(c3nc(-c4ccc(C)o4)no3)C2)cc1 (stereo not given)	-4%	-3%	13%	u	-4%[2.33 µM]
O=C1CCC(=O)N1OCCOc1ccc2c(c1)CCC2	6%	-1%	24%	0%	-28%[12.7 µM]
CC(=O)OCOC(=O)CN(CC(=O)OCOC(C)=O)c1ccccc1OCCOc1ccccc1N(CC(=O)OCOC(C)=O)CC(=O)OCOC(C)=O	89µM*	-11%	1%	11%[57.4 µM]	2%[59 µM]
CC1(C)CC(=O)C(C(c2ccco2)C2C(=O)CC(C)(C)CC2=O)C(=O)C1	50µM*	6%	u	u	u
Cc1cccc(-c2c3c(=O)n(C)c(=O)n(C)c3cn2CC2CCCO2)c1 (stereo not given)	-7%	-2%	1%	14%	40µM*
CCOC(=O)c1[nH]c2c(c1-c1ccc(OC)cc1)C(=O)CC(c1ccc(OC)c(OC)c1)C2 (stereo not given)	-10%	-3%	8%	57%	50µM*
O=C(CSc1ncnc2sccc12)Nc1ccc(S(=O)(=O)N2CCOCC2)cc1	x	-4%	-7%	-10%	45µM*
CCCN1CCC(NC(=O)c2csc(C)c2CC)CC1	x	x	x	-12%	x
O=C(NC(=S)Nc1ccccc1N1CCOCC1)c1ccc([N+](=O)[O-])cc1	8%	-6%	-18%	8%	8%[59 µM]
CC1=C(/C=C/C(C)=C\C=C\C(C)=C\C=C\C=C(C)\C=C\C=C(C)\C=C\C2=C(C)C[C@@H](O)CC2(C)C)C(C)(C)C[C@H](O)C1	u	-10%	40µM*	x	u
Brc1n[nH]c(Br)n1	x	x	x	21%	x
CCOC(=O)C1CCN(C(=O)CCS(=O)(=O)Cc2ccccc2)CC1	17%	-1%	-1%	-7%	50µM*
Cc1c(NC(=O)c2ccc([N+](=O)[O-])cc2)cccc1-c1nc2ccccc2o1	x	x	x	0%	x
Cc1cccc(N(C)C(=O)Cn2cccc2-c2nc(-c3ccccc3)no2)c1	x	x	x	12%	x
CCOc1ccc(CC(=O)Nc2ccc3c(c2)N(C)C(=O)c2ccccc2S3)cc1OCC	x	-2%	0%	-22%	1%[59 µM]
COc1ccc(-c2cc(CNS(=O)(=O)c3ccc(NC(C)=O)cc3)on2)cc1	15%	-1%	-21%	0%	36%
O=C(CNC1CCCCCC1)Nc1ccc(S(=O)(=O)NC2CC2)cc1	6%	-2%	-3%	-7%	0%[59 µM]
CC1CCN(CCCCOc2ccc([N+](=O)[O-])cc2)CC1	-10%	-2%	-3%	u	11µM*
CCOC(=O)NC(=O)/C(C#N)=N\Nc1ccc(Cl)cc1	-7%	-5%	-1%	u	-25%
O=C(NNC(=S)NC(=O)c1ccccc1)c1cccnc1	-22%	2%	-5%	-9%	22µM*
COc1ccc(/C=C/CN2CCN(CC(C)C)C(CCO)C2)cc1 (stereo not given)	12%	-4%	-27%	-12%	u
S=C(Nc1ccc(CN2CCCCC2)cc1)Nc1cccc(Cl)c1Cl	-8%	-5%	-17%	0%	40µM*
CCCc1nnc(NC(=O)CSc2ncn[nH]2)s1	3%	0%	-7%	u	35µM*
O=C(NCc1ccco1)c1cc2c(s1)CCN(C(=O)c1ccc(Cl)cc1)C2	x	x	x	14%	x
N#Cc1nc(-c2cccc3ccccc23)oc1N1CCCCC1	6%	2%	16%	489%	-36%[59 µM]
SMILES	Sfp inh	Glioma ERSR ind	VDR inhibitor	ALOX12 inh	G9a block
CCc1nnc(N/N=C/c2ccc(O)c(OC)c2)n1N	u	-2%	u	u	-12%[0.501 µM]
CN(C)CCCC1(c2ccc(F)cc2)OCc2cc(C#N)ccc21 (stereo not given)	17%	-2%	-7%	-2%	71µM*!
CC(C)CCN1CCCCC12Cc1ccccc1CNC2=O (stereo not given)	x	x	x	11%[6.33 µM]	x
COCCn1c(SC(C)C(=O)c2ccc(OC(F)F)cc2)nnc1-c1ccccc1 (stereo not given)	x	x	x	0%	x
Cc1ccc(-c2nc3cnccn3c2Nc2ccc3c(c2)OCO3)cc1	u	-1%	-16%	u	40µM*
O=c1cc(-c2ccc([N+](=O)[O-])cc2)nc2cc(-c3ccc(F)cc3)[nH]n12	45µM*	-3%	-7%	20µM*	-8%[59 µM]
COc1ccccc1CCn1cnc(-c2ccccc2)c1-c1cn(C)nc1C	x	x	x	113%	x
CCOC(=O)C(C)Oc1ccc2c(-c3cccc([N+](=O)[O-])c3)cc(=O)oc2c1 (stereo not given)	-6%	12%	-6%	-10%	35µM*
CCOC(=O)c1sc(S(C)=O)c2c1CCc1conc1-2 (stereo not given)	40µM*	-1%	-10%	123%	32µM*
O=C(NC(=S)Nc1cccc(O)c1)c1ccco1	u	4%	-24%	u	50µM*
Cc1cc(=O)[nH]c(N/N=C2/CCCC/C2=C\c2ccccc2)n1	2%	11%	-26%	0%	45µM*
CCc1ccc(C(CNC(=O)c2nn(C)c(=O)c3ccccc23)N(C)C)cc1 (stereo not given)	x	x	x	-4%	x
CNC(=O)C(CCSC)NC(=O)c1ccc2ccccc2n1 (stereo not given)	x	x	x	1%	x
Cc1ccc(N2C(=O)C3C4C=CC(CNC(=S)N5CCN(c6ccccn6)CC5)(O4)C3C2=O)cc1 (stereo not given)	28µM*	-1%	79µM*	-10%	2.2µM*
Cc1ccc(NC(=O)C2CCN(C(=O)[C@@H]3Cc4ccccc4CN3)CC2)c(C)c1	2%	7%	10%	u	45µM*
CCN(CC(=O)Nc1ccc(NC(C)=O)cc1)C(=O)/C=C/c1ccco1	x	-3%	-2%	-1%	50µM*
COC(=O)c1cnc(NNS(=O)(=O)c2ccc(Cl)cc2)nc1C(F)(F)F	-2%	-1%	13%	u	35µM*
COc1cccc(NC(=O)N2CCOc3ccc(Cl)cc32)c1	x	x	x	79%	x
CCOCCCNC(=O)c1ccccc1Sc1ccccc1C#N	x	x	x	0%	x
COc1ccccc1S(=O)Cc1ccc(C(=O)NCc2ccccc2Cl)o1 (stereo not given)	u	-3%	u	-20%	3.5µM*
CCCCCNc1nc2c(c(=O)n(C)c(=O)n2C)n1Cc1ccccc1F	x	x	x	22%	x
CC(=O)N1CCN(c2cc(N3CCc4ccccc4C3)c(F)cc2[N+](=O)[O-])CC1	-29%	0%	-5%	23%	45µM*
COc1ccc2c(C)c(CC(=O)NCc3ccccc3)c(=O)oc2c1C	x	x	x	-2%	x
CC(C)(C)c1ccc(C(=O)NC(Nc2cccc(C(F)(F)F)c2)C(Cl)(Cl)Cl)cc1 (stereo not given)	x	x	x	-14%	x
C/C(O)=C\c1nc2ccccc2oc1=O	u	10%	1%	0%	u
O=C1CCN(Cc2ccc(C(F)(F)F)cc2)CCCCCCN1	x	x	x	-5%	x
